In PubChem BioAssay (NCI):
Several values for one entry are separate records, joined by “and”; a condition that tells them apart may be missing. Equal entries are not always repeated. This is part of a sample that, as a whole, favours compounds with a hit. Of some 83,000 tested, about 20% had one in any assay.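 Single-dose data. Exposure time 48 hours. Values below 10 considered active.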 Activity calls are given as the source filed them.

Columns and labels:
Assay in all cases: NCI-60 one-dose screen, 48 h (100 = growth as untreated, 0 = no growth, -100 = all killed)
Details in all cases: 10 µM unless noted
DU-145 prostate = tested on: DU-145 prostate
K-562 leukemia = tested on: K-562 leukemia
MALME-3M melanoma = tested on: MALME-3M melanoma
MDA-MB-231 breast = tested on: MDA-MB-231 breast
RXF 393 renal = tested on: RXF 393 renal
SF-268 CNS = tested on: SF-268 CNS
SF-295 CNS = tested on: SF-295 CNS
SF-539 CNS = tested on: SF-539 CNS
UACC-257 melanoma = tested on: UACC-257 melanoma
M14 melanoma = tested on: M14 melanoma
HCT-15 colon = tested on: HCT-15 colon
HT29 colon = tested on: HT29 colon
SNB-75 CNS = tested on: SNB-75 CNS
SNB-19 CNS = tested on: SNB-19 CNS
U251 CNS = tested on: U251 CNS
PC-3 prostate = tested on: PC-3 prostate
SK-MEL-5 melanoma = tested on: SK-MEL-5 melanoma
LOX IMVI melanoma = tested on: LOX IMVI melanoma
SK-MEL-28 melanoma = tested on: SK-MEL-28 melanoma
UACC-62 melanoma = tested on: UACC-62 melanoma

Measured: growth

CCC1CCC(=O)O1 (stereo not drawn)
inactive: DU-145 prostate 112% and 116% | K-562 leukemia 110% and 119% | MALME-3M melanoma 98.2% and 116% | MDA-MB-231 breast 106% and 112% | RXF 393 renal 101% and 124% | SF-268 CNS 106% and 110% | SF-295 CNS 119% | SF-539 CNS 98.7% and 106% | UACC-257 melanoma 105% | M14 melanoma 107% and 114% | HCT-15 colon 98.1% and 105% | HT29 colon 107% and 110% | SNB-75 CNS 86% and 96.4% | SNB-19 CNS 115% and 113% | U251 CNS 97% and 108% | PC-3 prostate 97.8% and 105% | SK-MEL-5 melanoma 103% and 104% | LOX IMVI melanoma 97.5% and 103% | SK-MEL-28 melanoma 104% and 115%

C/C(=C\c1ccn(-c2ccc(N)c(C(F)(F)F)c2)n1)[C@@H]1C[C@@H]2O[C@]2(C)CCC[C@H](C)[C@H](O)[C@@H](C)C(=O)C(C)(C)[C@@H](O)CC(=O)O1
active: DU-145 prostate -12.7% | RXF 393 renal 8.01% | SF-539 CNS -8.5% | SNB-75 CNS -2.27%
inactive: K-562 leukemia 11.9% | MALME-3M melanoma 51.7% | MDA-MB-231 breast 22.8% | SF-268 CNS 36% | SF-295 CNS 15.1% | UACC-257 melanoma 64.3% | M14 melanoma 21.7% | HCT-15 colon 20% | HT29 colon 13% | SNB-19 CNS 38% | U251 CNS 26.3% | PC-3 prostate 15.7% | SK-MEL-5 melanoma 21.5% | UACC-62 melanoma 20.7% | LOX IMVI melanoma 26.2% | SK-MEL-28 melanoma 55.8%

C[C@]12CCc3sc(Nc4ccc(OC(F)(F)F)cc4)nc3C1=CC[C@@H]1[C@@H]2CC[C@]2(C)C(=O)CC[C@@H]12
inactive: DU-145 prostate 66.1% | MALME-3M melanoma 76.8% | MDA-MB-231 breast 73.5% | SF-268 CNS 68.6% | UACC-257 melanoma 84% | M14 melanoma 83.9% | HCT-15 colon 38.3% | HT29 colon 13% | SNB-75 CNS 68.6% | SNB-19 CNS 56.5% | U251 CNS 34.1% | PC-3 prostate 38.6% | UACC-62 melanoma 63.4% | LOX IMVI melanoma 34.8% | SK-MEL-28 melanoma 65.3%
active: K-562 leukemia 8.2% | RXF 393 renal -32.2% | SF-295 CNS -2.71% | SF-539 CNS -5.4%

CCOC(=O)P(=O)(OCC)OCC
inactive: DU-145 prostate 115% | K-562 leukemia 121% | MALME-3M melanoma 122% | MDA-MB-231 breast 110% | RXF 393 renal 115% | SF-268 CNS 104% | SF-295 CNS 126% | SF-539 CNS 106% | UACC-257 melanoma 102% | M14 melanoma 116% | HCT-15 colon 101% | HT29 colon 102% | SNB-75 CNS 115% | SNB-19 CNS 97.9% | U251 CNS 109% | SK-MEL-5 melanoma 107% | UACC-62 melanoma 96.9% | LOX IMVI melanoma 91.6%

O=C1c2ccccc2C(=O)N1N1CC1c1ccccc1 (stereo not drawn)
inactive: DU-145 prostate 109% | K-562 leukemia 97.7% | MALME-3M melanoma 91.9% | MDA-MB-231 breast 118% | RXF 393 renal 107% | SF-268 CNS 104% | SF-295 CNS 104% | SF-539 CNS 102% | UACC-257 melanoma 101% | M14 melanoma 100% | HCT-15 colon 101% | HT29 colon 110% | SNB-75 CNS 100% | SNB-19 CNS 104% | U251 CNS 104% | PC-3 prostate 97.7% | SK-MEL-5 melanoma 101% | UACC-62 melanoma 105% | LOX IMVI melanoma 96.6% | SK-MEL-28 melanoma 108%

N#CC(NC(=O)CCl)=C(Cl)Cl
active: K-562 leukemia -23.6% | MALME-3M melanoma -79.1% | MDA-MB-231 breast 1.44% | RXF 393 renal -78% | SF-539 CNS 5.84% | UACC-257 melanoma 3.34% | M14 melanoma -91.1% | HCT-15 colon -21.1% | HT29 colon -49.2% | U251 CNS 9.19% | UACC-62 melanoma -5.68% | LOX IMVI melanoma -56.4% | SK-MEL-28 melanoma -39.9%
inactive: DU-145 prostate 44.1% | SF-268 CNS 28.9% | SF-295 CNS 89.9% | SNB-75 CNS 66.6% | SNB-19 CNS 60.3% | PC-3 prostate 37.7%

CCCCCCCCCCCCCCCC[n+]1ccccc1
inactive: HCT-15 colon 17.1% and 15.2%
active: DU-145 prostate -74.4% and -12.9% | K-562 leukemia -44.3% and 0.871% | MALME-3M melanoma -56.5% and -38% | MDA-MB-231 breast -40.7% and -32.7% | RXF 393 renal -86.7% | SF-268 CNS -58.9% and -32.7% | SF-295 CNS -69.1% and -56.5% | SF-539 CNS -70.3% and -27.4% | UACC-257 melanoma -52.2% and -26.1% | M14 melanoma -49% and -77.5% | HT29 colon -68.2% and -58.8% | SNB-75 CNS -77.3% and -40.5% | SNB-19 CNS -88.4% and -62.6% | U251 CNS -90.4% and -76.3% | UACC-62 melanoma -68% and -46.2% | LOX IMVI melanoma -72.9% and -79.8% | SK-MEL-28 melanoma -55% and -30.7%
